Data as given in PubChem BioAssay (NCATS).
Records with an inconclusive call do not appear. Calls of active or inactive are those of the source. The call rests on the fitted dose curve; in most records, active means well fitted curve in the direction sought with a large enough effect; inconclusive means small, poorly fitted or top-dose-only effect, or another doubt; inactive means no such curve, though single readings can be large; an effect the other way counts as inactive or inconclusive.

What was measured:
[1] = Quantitative High-Throughput drug screen in 47 multiple myeloma cell lines against the NCATS MIPE library collection: KHM11_PLB cell viability assay (AID 1918962); further: nearly all actives have a fitted effect of over 35% in size
Summary of the method: (§1)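 Inhibition of cell viability is measured here. Each line was plated at 500 cells per well, treated with MIPE 4.0 drugs, kept 48 hours at 37C, then assayed for ATP content by CellTiter-Glo luminescence.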

[2] = Quantitative High-Throughput drug screen in 47 multiple myeloma cell lines against the NCATS MIPE library collection: JIM3_ECACC cell viability assay (AID 1918963; further: nearly all actives have a fitted effect of over 35% in size)
Summary of the method: as §1

[3] = Quantitative High-Throughput drug screen in 47 multiple myeloma cell lines against the NCATS MIPE library collection: JIM1_ECACC cell viability assay (AID 1918964)
Summary of the method: (§2)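 Myeloma cell lines, 500 cells per well, exposed to MIPE 4.0 library compounds for 48 h at 37C, 5% CO2. Viability from ATP by CellTiter-Glo luminescence; normalised to DMSO (100%) and media-only (0%) wells.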

[4] = Quantitative High-Throughput drug screen in 47 multiple myeloma cell lines against the NCATS MIPE library collection: INA6_PLB cell viability assay (AID 1918965; further: nearly all actives have a fitted effect of over 55% in size)
Summary of the method: (§3)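 qHTS of the MIPE 4.0 collection: 500 myeloma cells/well, 48 h drug exposure at 37C in 5% CO2, then CellTiter-Glo for 5 min at room temperature before luminescence reading.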

[5] = Quantitative High-Throughput drug screen in 47 multiple myeloma cell lines against the NCATS MIPE library collection: JJN3_DSMZ cell viability assay (AID 1918966; further: nearly all actives have a fitted effect of over 50% in size)
Summary of the method: as §2

[6] = Quantitative High-Throughput drug screen in 47 multiple myeloma cell lines against the NCATS MIPE library collection: H1112_PLB cell viability assay (AID 1918967; further: nearly all actives have a fitted effect of over 30% in size)
Summary of the method: as §2

[7] = Quantitative High-Throughput drug screen in 47 multiple myeloma cell lines against the NCATS MIPE library collection: Karpas25_ECACC cell viability assay (AID 1918968; further: nearly all actives have a fitted effect of over 35% in size)
Summary of the method: as §2

[8] = Quantitative High-Throughput drug screen in 47 multiple myeloma cell lines against the NCATS MIPE library collection: KMS27_JCRB cell viability assay (AID 1918970); further: nearly all actives have a fitted effect of over 30% in size
Summary of the method: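 Luminescent ATP read-out (CellTiter-Glo, 5 min at room temperature) after 48 h compound exposure of 500 KMS27_JCRB cells per well; DMSO wells define full viability and media-only wells zero.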

[9] = Quantitative High-Throughput drug screen in 47 multiple myeloma cell lines against the NCATS MIPE library collection: KMS12BM_JCRB cell viability assay (AID 1918971); further: nearly all actives have a fitted effect of over 35% in size
Summary of the method: (§4)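 Steps: seed 500 cells per well; pin-transfer MIPE 4.0 library; incubate 48 h at 37C, 5% CO2, humidified; add CellTiter-Glo, 5 min room temperature; read luminescence.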

[10] = Quantitative High-Throughput drug screen in 47 multiple myeloma cell lines against the NCATS MIPE library collection: KMS12PE_JCRB cell viability assay (AID 1918972); further: nearly all actives have a fitted effect of over 30% in size; on viability: series mostly up to about 46 µM
Summary of the method: as §3

[11] = Quantitative High-Throughput drug screen in 47 multiple myeloma cell lines against the NCATS MIPE library collection: KMS20_JCRB cell viability assay (AID 1918973); further: nearly all actives have a fitted effect of over 45% in size
Summary of the method: as §2

[12] = Quantitative High-Throughput drug screen in 47 multiple myeloma cell lines against the NCATS MIPE library collection: KMS26_JCRB cell viability assay (AID 1918975); further: nearly all actives have a fitted effect of over 45% in size
Summary of the method: as §4

[13] = Quantitative High-Throughput drug screen in 47 multiple myeloma cell lines against the NCATS MIPE library collection: MOLP8_DSMZ cell viability assay (AID 1918977); further: nearly all actives have a fitted effect of over 45% in size
Summary of the method: (§5)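 Viability after 48 h drug exposure was measured as ATP-dependent luminescence. Cells, 500 per well, sat at 37 °C under 5% CO2; DMSO wells set 100%, media-only wells 0%.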

[14] = Quantitative High-Throughput drug screen in 47 multiple myeloma cell lines against the NCATS MIPE library collection: NCIH929_DSMZ cell viability assay (AID 1918978); further: nearly all actives have a fitted effect of over 35% in size
Summary of the method: as §5

[15] = Quantitative High-Throughput drug screen in 47 multiple myeloma cell lines against the NCATS MIPE library collection: OCIMY1_PLB cell viability assay (AID 1918979); further: nearly all actives have a fitted effect of over 35% in size; on viability: series mostly up to about 46 µM
Summary of the method: as §5

[16] = Quantitative High-Throughput drug screen in 47 multiple myeloma cell lines against the NCATS MIPE library collection: MM1R_ATCC cell viability assay (AID 1918981); further: nearly all actives have a fitted effect of over 35% in size
Summary of the method: as §5

[17] = Quantitative High-Throughput drug screen in 47 multiple myeloma cell lines against the NCATS MIPE library collection: LP1_DSMZ cell viability assay (AID 1918982); further: nearly all actives have a fitted effect of over 35% in size
Summary of the method: as §5

[18] = Quantitative High-Throughput drug screen in 47 multiple myeloma cell lines against the NCATS MIPE library collection: MMM1_PLB cell viability assay (AID 1918976); further: nearly all actives have a fitted effect of over 35% in size
Summary of the method: as §5

[19] = Quantitative High-Throughput drug screen in 47 multiple myeloma cell lines against the NCATS MIPE library collection: MM1S_ATCC cell viability assay (AID 1918980); further: nearly all actives have a fitted effect of over 45% in size
Summary of the method: as §5

Measured: Potency
Potency means the concentration at half of the fitted maximal effect.

NS(=O)(=O)c1cccc2c1C(=O)c1cccc(O)c1C2=O
active: [1] 0.662 µM | [2] 0.187 µM | [3] 0.209 µM | [4] 0.148 µM | [5] 0.264 µM | [6] 0.526 µM | [7] 0.132 µM | [8] 0.209 µM | [9] 1.05 µM | [10] 0.264 µM | [11] 0.132 µM | [12] 0.662 µM | [13] 0.296 µM | [14] 0.264 µM | [15] 1.18 µM | [16] 0.526 µM | [17] 0.743 µM

CC(=O)O[C@]1(C(C)=O)CC[C@@H]2[C@@H]3C[C@H](C)C4=CC(=O)CC[C@]4(C)[C@H]3CC[C@@]21C
active: [4] 18.7 µM | [5] 20.9 µM | [7] 18.7 µM | [9] 16.6 µM | [12] 23.5 µM | [18] 20.9 µM | [19] 13.2 µM | [16] 20.9 µM
inactive: [1] | [2] | [3] | [10]

O=c1cc(N2CCOCC2)oc2c(-c3cccc4c3sc3ccccc34)cccc12
active: [1] 5.9 µM | [2] 3.32 µM | [3] 2.96 µM | [4] 2.96 µM | [5] 14.8 µM | [6] 16.6 µM | [7] 4.18 µM | [9] 16.6 µM | [10] 11.8 µM | [11] 13.2 µM | [12] 20.9 µM | [18] 20.9 µM | [13] 4.18 µM | [14] 3.72 µM | [16] 16.6 µM

CO[C@@H](C(=O)N1Cc2[nH]nc(NC(=O)c3ccc(N4CCN(C)CC4)cc3)c2C1)c1ccccc1
active: [1] 10.5 µM | [2] 4.69 µM | [3] 16.6 µM | [4] 0.372 µM | [5] 23.5 µM | [7] 16.6 µM | [8] 23.5 µM | [11] 16.6 µM | [14] 11.8 µM | [19] 20.9 µM | [16] 20.9 µM
inactive: [15]

N#CC1(c2ccc(NC(=O)c3cccnc3NCc3ccncc3)cc2)CCCC1
active: [4] 18.7 µM | [9] 23.5 µM | [10] 0.469 µM | [17] 16.6 µM
inactive: [1] | [2] | [3] | [6] | [14] | [15] | [19]

CN1CCN(CCOc2cc(OC3CCOCC3)c3c(Nc4c(Cl)ccc5c4OCO5)ncnc3c2)CC1
inactive: [15]
active: [1] 18.7 µM | [2] 23.5 µM | [3] 20.9 µM | [4] 2.96 µM | [6] 23.5 µM | [7] 16.6 µM | [10] 14.8 µM | [11] 8.33 µM | [13] 16.6 µM | [14] 18.7 µM

Cc1ccc(F)c(NC(=O)Nc2ccc(-c3cccc4[nH]nc(N)c34)cc2)c1
active: [1] 8.33 µM | [2] 7.43 µM | [3] 1.87 µM | [4] 16.6 µM | [5] 18.7 µM | [6] 10.5 µM | [7] 26.4 µM | [9] 26.4 µM | [10] 8.33 µM | [13] 26.4 µM | [14] 9.35 µM | [16] 23.5 µM | [17] 16.6 µM

C[C@]12CC[C@@H]3c4ccc(O)cc4C[C@@H](CCCCCCCCCS(=O)CCCC(F)(F)C(F)(F)F)[C@H]3[C@H]1CC[C@H]2O (stereo not given in full)
active: [9] 16.6 µM | [10] 7.43 µM | [14] 0.0187 µM | [17] 11.8 µM
not listed: [5] | [11] | [16] | [18] | [19]
inactive: all other assays above

CN(C)Cc1ccc(-c2nc3cccc4c3n2CCNC4=O)cc1
active: [1] 11.8 µM | [2] 20.9 µM | [3] 11.8 µM | [4] 16.6 µM | [5] 18.7 µM | [6] 20.9 µM | [7] 23.5 µM | [8] 20.9 µM | [13] 13.2 µM | [14] 18.7 µM | [19] 18.7 µM | [16] 20.9 µM | [17] 23.5 µM
inactive: [15]

Cc1c(O)cccc1C(=O)N[C@@H](CSc1ccccc1)[C@H](O)CN1C[C@H]2CCCC[C@@H]2C[C@@H]1C(=O)NC(C)(C)C
active: [1] 18.7 µM | [2] 20.9 µM | [3] 9.35 µM | [4] 23.5 µM | [5] 18.7 µM | [7] 14.8 µM | [8] 16.6 µM | [9] 20.9 µM | [10] 10.5 µM | [18] 20.9 µM | [13] 16.6 µM | [14] 23.5 µM | [15] 20.9 µM | [16] 18.7 µM | [17] 20.9 µM

Cc1[nH]c(C=C2C(=O)Nc3ccc(S(=O)(=O)Cc4c(Cl)cccc4Cl)cc32)c(C)c1C(=O)N1CCC[C@H]1CN1CCCC1
active: [1] 8.33 µM | [2] 18.7 µM | [3] 7.43 µM | [4] 3.32 µM | [5] 23.5 µM | [6] 14.8 µM | [7] 2.96 µM | [9] 23.5 µM | [10] 2.64 µM | [11] 0.743 µM | [18] 23.5 µM | [13] 16.6 µM | [14] 8.33 µM | [15] 26.4 µM | [16] 20.9 µM | [17] 23.5 µM
